Shown is part of a subset that was picked to be rich in hits.
Pf Dd2 growth – qHTS Primary assay for Inhibitors of Plasmodium falciparum Dd2 growth in vitro | actives 4.3% (n = 120,000) | P. falciparum Dd2 growth, SYBR Green, 72 h | Potency, µM (top dose mostly 28.9 µM), for inactives: at the top dose activity, negative = inhibition, usual class: inhibitors; active means well fitted inhibition curve with a large enough effect;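 further: plate controls were DMSO vehicle for no effect and reference drug for full effect; nearly all actives have a fitted effect of over 65% in size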
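Infected erythrocytes (Dd2, 0.3% parasitemia, 2.5% hematocrit final) are added to compound in RPMI-1640/Albumax II medium, grown 72 h at 37C in low oxygen, then lysed with saponin/Triton-X containing SYBR Green and read by fluorescence.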
An asterisk follows results filed as active; i = inactive; [ ] = remark or other dose. Potency means the concentration at half of the fitted maximal effect.

SMILES	Pf Dd2 growth
Cc1nc(-c2c3n(c(=O)n(CC(=O)Nc4ccc(F)cc4)c2=O)CCCCC3)no1	i
Cc1ccc(-n2c(C)nc3c(cnn3-c3ccccc3)c2=O)cc1	14%
COc1ccccc1-n1cc(C(=O)N(C)Cc2noc3c2CCCC3)cn1	-25%
O=C(Nc1cccc(-c2nnc3n2CCCC3)c1)c1cc(C2CC2)[nH]n1	4µM*
CCC(=O)N1CCc2nc(N3CCN(Cc4cccnc4)CC3)sc2C1	i
Cn1c2c(c3cc(F)ccc31)CN(C(=O)Nc1ccc(F)c(Cl)c1)CC2	-27%
COCCOc1cc(C)c2c(c1C)C[C@H](C(C)C(=O)N1CCSCC1)CC2 (stereo partly specified)	10µM*
Cc1cc(-c2cnc3n[nH]c(-c4sccc4C)c3n2)ccn1	i
CC(C)CNC(=O)N1CCC(Oc2ncccc2C(=O)N2CCOCC2)C1 (stereo unspecified)	24%
CC(C)(C)c1ccc(-c2nc(SCCCOc3ccccc3)n3[nH]c(=O)cc3n2)cc1	10µM*
COc1cc(-c2oc3ccc(C)cc3c(=O)c2O)cc(OC)c1OC	13µM*
Cc1ccc2ncc(S(=O)(=O)c3ccccc3)c(N3CCCCC3C)c2c1 (stereo unspecified)	10µM*
COc1ccc(C(=O)N[C@@H]2CCC[C@@H]2C(=O)NCc2cccc(C)c2)cn1	-12%
O=C(CCn1ccn2nc3c(c2c1=O)CCCC3)N1CCC(Cc2ccccc2)CC1	-20%
CCNC(=O)c1ccc(-c2cc(NC3CCCC3)nc3[nH]ccc23)nc1	10µM*
Cc1ccc(CN2C(=O)COC[C@H]2C(=O)Nc2cccc(C(C)C)c2)cc1	-16%
CCCNC(=O)c1ccc(-n2c(-c3ccccc3)cc3c2CCCCC3)cc1	-27%
CCc1ccc2c(c1)c(=O)c(C(=O)c1ccc(C)cc1)cn2CC(=O)Nc1ccccc1C	-2%
Cc1ncc2c(n1)C[C@@H]1CC[C@H]2N1C(=O)NC1CCCC1	9%
Cc1ccc(N2Cc3c(ncnc3N3CCN(C)CC3)N(C)CC2=O)cc1	-23%
Cn1c(SCC(=O)Nc2ccccc2F)nc2c([nH]c3ccccc32)c1=O	i
CN(C)c1nc(CN2CC(C)(Cc3ccc4c(c3)OCO4)CCC2=O)cs1 (stereo unspecified)	-15%
COc1cccc(C(=O)N2CCC3(CC2)N=C(c2ccc(C)cc2)NO3)c1	i
CN1c2cc(C(=O)NCc3ccccc3C(F)(F)F)ccc2C(=O)N2CCCCC21 (stereo unspecified)	i
CCC1=NS(=O)(=O)c2cc(NC(=O)C3CC3)ccc2N1CC(C)C	4.5µM*
SMILES	Pf Dd2 growth
CCC(CC)C(=O)NC1CCN(C(=O)N2CC3CC(C2)[C@H]2CCCC(=O)N2C3)CC1 (stereo partly specified)	8%
Cc1ccc(CN2CCCC23Cc2ccccc2CNC3=O)cc1 (stereo unspecified)	10µM*
N#Cc1c(-c2ccccc2)cc(-c2ccccc2)nc1SCC(=O)Nc1ccc(Cl)cc1	-13%
CCN1CCN(CCNC(=O)C23CCCC=C2N(C2CCCC2)C(=O)CC3)CC1 (stereo unspecified)	i
CS(=O)(=O)N1CC2(CCCN2Cc2ccc(Cl)cc2)Cc2ccccc21 (stereo unspecified)	-20%
Cc1cc(C(F)(F)F)nn1CC(=O)N1CCc2nn(CC3CC3)c(=O)n2CC1	6%
COc1cc(OC)c(C(=O)N[C@H]2COC[C@H]2Cc2cc(C)no2)cc1OC	-4%
Cc1cnc(C(=O)N2CCCC(CCc3cccc(F)c3)C2)cn1 (stereo unspecified)	2%
CC(Cc1ccncc1)Nc1nccc(-c2cnn(-c3ccccc3F)c2)n1 (stereo unspecified)	5µM*
COc1ccc(C(CNC(=O)COc2ccc(Cl)c(C)c2)N2CCOCC2)cc1 (stereo unspecified)	3.5µM*
CNc1ncccc1C(=O)N1CCC(O)(c2ccc(C)cn2)CC1	-4%
Cc1ccc(C2(O)CCN(C(=O)C(=O)c3cccnc3)CC2)nc1	-7%
Cc1ccccc1NC(=O)CN1C(=O)C(c2ccccc2)=NC12CCCCCC2	i
CCNC(=O)c1ccc2c(c1)N(C(=O)c1ccc(F)cc1)CC2	i
CN(CCO)C[C@@H]1CN(C(=O)c2ccc3c(c2)CCC3)C[C@@H]1CO	-10%
CC(=O)c1ccc(N2CCN(C(=O)CCCn3c(=O)[nH]c4ccsc4c3=O)CC2)cc1	i
CCOC(=O)Cn1cc2c(c1-c1ccc(Cl)cc1)c(=O)n(C)c(=O)n2C	-7%
Cc1ccc(CN2CCCC3(CN[S+](=O)([O-])c4ccccc4N3)C2)cc1 (stereo unspecified)	-27%
Cc1ccc(C)c(NC(=O)CCc2nc(-c3ccc(C(C)(C)C)cc3)no2)c1	0%
CCc1[nH]c2ccc(CNC(=O)Cc3cnc4c(C)cccn34)cc2c1C	-30%

Bioassay records from PubChem BioAssay.
